Test system: Lefty1
Assay: Lefty1 protein binding to printed compounds – biochemical, small-molecule microarray, 635/667 nm fluorescence, primary screen (AID 1139)
Details: fluorescence 635/667, higher = more signal

Compound | composite z-score
CC=CC(O)C1C=CC2C(=O)NC(=O)C2N1Nc1ccccn1 (stereo unspecified) | 0.585
COCCOC(=O)N1C(=O)[C@@]2(c3ccccc31)[C@H](c1ccccc1OCCO)N1[C@H](c3ccccc3)[C@H](c3ccccc3)OC(=O)[C@H]1[C@@H]2C(N)=O | 1.01
COc1cc(NN2C(C(O)c3ccc(I)cc3)C=CC3C(=O)N(c4ccccc4)C(=O)C32)cc(OC)c1OC (stereo unspecified) | 0.52
[N-]=[N+]=NCc1ccccc1[C@@H]1OC(c2ccc(OCCCO)cc2)=N[C@]1(Cc1ccccc1N=[N+]=[N-])C(=O)NCCN1CCOCC1 | 0.54
C=C(/C(=C/C[C@H](OC(=O)c1ccncc1)c1ccccc1OCCO)c1cnc2ccccc2c1)C(C)C | 1.39
C=CCNC(=O)[C@@H]1[C@H]2C(=O)O[C@H](c3ccccc3)[C@H](c3ccccc3)N2[C@H](c2ccc(OCCO)cc2)[C@@]12C(=O)N(C(=O)OCCOC)c1ccc(C#CCCO)cc12 | 1.1
C=C[C@H](C)[C@H](OC(=O)Nc1ccc(OC)cc1)c1ccc(OCCO)cc1 | -0.431
COc1ccc(C#Cc2ccc3c(c2)[C@]2(C(=O)N3)[C@H](C(=O)N3CCCCCCC3)[C@H]3C(=O)O[C@H](c4ccccc4)[C@H](c4ccccc4)N3[C@@H]2c2ccc(O)cc2)cc1 | 0.942
NCCCCCNC(=O)[C@H]1C[C@H]2C(=O)N[C@@H](Cc3ccccc3)C(=O)N2[C@H]1c1ccc(O)cc1 | 0.765
CC(C)c1ccc(NN2C(C(O)Cc3ccccc3)C=CC3C(=O)N(c4ccccc4)C(=O)C32)cc1 (stereo unspecified) | 0.441
Cc1ccc(S[C@]2(C(=O)NCc3ccccc3)CC(=O)N(Cc3cc(C(F)(F)F)cc(C(F)(F)F)c3)[C@@H]2c2ccc(CO)cc2I)cc1 | -1.25

— PubChem BioAssay
